We go through 15 compounds from PubChem BioAssay.

Active and inactive are the calls of the source.

Assay [1] has as its system PRMT1 (protein arginine N-methyltransferase 1). Put plainly: PRMT1 binders on small-molecule microarrays, primary screen, biochemical, small-molecule microarray, 635 nm fluorescence (AID 1088).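 Also: binding of Prmt1 protein to compounds spotted on small-molecule microarray slides.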 Conditions: small-molecule microarray binding, higher = more signal.
The nature of assay [2]: yeast growth modulation, basal conditions, primary screen, YJM789 clinical isolate, OD600, 24 h (AID 1089).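 Also: growth of clinical yeast isolate S. cerevisiae YJM 789 seeded 1000 cells per well; test concentration not given here.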 The note with it: S. cerevisiae YJM789 growth, higher = more signal, called active from +8 up or from −8 down.
Assay [3] in a line: fission yeast growth modulation, primary screen, strain 972, OD600, 24 h, no modulator (AID 1090).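 Also: basal condition with compound alone and no growth modifier present; test concentration not given here.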 The note with it: S. pombe 972 growth, higher = more signal, called active from +8 up or from −8 down.
Assay [4] in a line: S. cerevisiae growth modulation with rapamycin, primary screen, strain BY4716, OD600, 96 h (AID 1091). Also: test concentration not given here. Conditions: higher = more signal, called active from +8 up or from −8 down.
The target in assay [5] is Torsin-1A-interacting protein 2 (Homo sapiens) (UniProt Q8NFQ8). Put plainly: LULL1 binders on small-molecule microarray, primary screen, cell lysate, human LULL1 lysate, 635/667 nm fluorescence (AID 1092).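 Also: probe is lysate of COS7 cells overexpressing human LULL1; score merges per-feature 667 nm fluorescence with signal-to-noise.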 The note with it: hLULL1 lysate binding, 635 nm fluorescence, higher = more signal.
Sequence of Torsin-1A-interacting protein 2 (Homo sapiens) (Q8NFQ8 whole entry, looked up): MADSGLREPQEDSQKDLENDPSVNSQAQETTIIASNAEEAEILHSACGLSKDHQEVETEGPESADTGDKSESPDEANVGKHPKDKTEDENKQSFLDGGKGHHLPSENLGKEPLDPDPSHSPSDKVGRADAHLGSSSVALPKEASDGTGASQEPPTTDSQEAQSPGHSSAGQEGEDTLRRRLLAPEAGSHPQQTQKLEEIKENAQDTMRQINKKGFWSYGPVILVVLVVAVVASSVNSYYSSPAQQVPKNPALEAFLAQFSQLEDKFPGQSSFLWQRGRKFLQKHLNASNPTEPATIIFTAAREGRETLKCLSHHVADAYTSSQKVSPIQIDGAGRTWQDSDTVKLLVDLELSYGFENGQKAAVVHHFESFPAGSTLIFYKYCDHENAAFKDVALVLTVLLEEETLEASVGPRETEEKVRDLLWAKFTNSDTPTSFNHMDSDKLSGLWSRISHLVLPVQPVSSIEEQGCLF
The nature of assay [6]: E. coli growth modulation, two-sided OD650, primary screen, E. coli filamentation project, strain DRC41, 24 h (AID 1093).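 Also: MC1000 strain lacking acrAB efflux and sulA so SOS filamentation is blocked; test concentration not given here.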 Conditions: OD650, 24 h, higher = more signal, called active from +8 up or from −8 down.
Assay [7] is described as follows: small-molecule microarray binders of probe aLefty2, primary screen, biochemical, biotinylated probe, 635/667 nm fluorescence (AID 1094).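 Also: score merges spot fluorescence near 667 nm with spot signal-to-noise ratio.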 Conditions: higher = more signal.
Assay [8] concerns Noggin (protein binding on small-molecule microarray). Put plainly: Noggin binders on small-molecule microarray, primary screen, biochemical, 635/667 nm fluorescence (AID 1095).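 Also: score merges 667 nm feature fluorescence with signal to noise over triplicate slides.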 Conditions: 635 nm fluorescence, higher = more signal.
The target of assay [9] is Neurogenic locus notch homolog protein 3 (Homo sapiens) (UniProt Q9UM47). Put plainly: NOTCH3 binders on small-molecule microarray, primary screen, biochemical, 635/667 nm fluorescence (AID 1096). The note with it: NOTCH3 binding, 635 nm fluorescence, higher = more signal.
Sequence of Neurogenic locus notch homolog protein 3 (Homo sapiens) (Q9UM47 whole entry, looked up): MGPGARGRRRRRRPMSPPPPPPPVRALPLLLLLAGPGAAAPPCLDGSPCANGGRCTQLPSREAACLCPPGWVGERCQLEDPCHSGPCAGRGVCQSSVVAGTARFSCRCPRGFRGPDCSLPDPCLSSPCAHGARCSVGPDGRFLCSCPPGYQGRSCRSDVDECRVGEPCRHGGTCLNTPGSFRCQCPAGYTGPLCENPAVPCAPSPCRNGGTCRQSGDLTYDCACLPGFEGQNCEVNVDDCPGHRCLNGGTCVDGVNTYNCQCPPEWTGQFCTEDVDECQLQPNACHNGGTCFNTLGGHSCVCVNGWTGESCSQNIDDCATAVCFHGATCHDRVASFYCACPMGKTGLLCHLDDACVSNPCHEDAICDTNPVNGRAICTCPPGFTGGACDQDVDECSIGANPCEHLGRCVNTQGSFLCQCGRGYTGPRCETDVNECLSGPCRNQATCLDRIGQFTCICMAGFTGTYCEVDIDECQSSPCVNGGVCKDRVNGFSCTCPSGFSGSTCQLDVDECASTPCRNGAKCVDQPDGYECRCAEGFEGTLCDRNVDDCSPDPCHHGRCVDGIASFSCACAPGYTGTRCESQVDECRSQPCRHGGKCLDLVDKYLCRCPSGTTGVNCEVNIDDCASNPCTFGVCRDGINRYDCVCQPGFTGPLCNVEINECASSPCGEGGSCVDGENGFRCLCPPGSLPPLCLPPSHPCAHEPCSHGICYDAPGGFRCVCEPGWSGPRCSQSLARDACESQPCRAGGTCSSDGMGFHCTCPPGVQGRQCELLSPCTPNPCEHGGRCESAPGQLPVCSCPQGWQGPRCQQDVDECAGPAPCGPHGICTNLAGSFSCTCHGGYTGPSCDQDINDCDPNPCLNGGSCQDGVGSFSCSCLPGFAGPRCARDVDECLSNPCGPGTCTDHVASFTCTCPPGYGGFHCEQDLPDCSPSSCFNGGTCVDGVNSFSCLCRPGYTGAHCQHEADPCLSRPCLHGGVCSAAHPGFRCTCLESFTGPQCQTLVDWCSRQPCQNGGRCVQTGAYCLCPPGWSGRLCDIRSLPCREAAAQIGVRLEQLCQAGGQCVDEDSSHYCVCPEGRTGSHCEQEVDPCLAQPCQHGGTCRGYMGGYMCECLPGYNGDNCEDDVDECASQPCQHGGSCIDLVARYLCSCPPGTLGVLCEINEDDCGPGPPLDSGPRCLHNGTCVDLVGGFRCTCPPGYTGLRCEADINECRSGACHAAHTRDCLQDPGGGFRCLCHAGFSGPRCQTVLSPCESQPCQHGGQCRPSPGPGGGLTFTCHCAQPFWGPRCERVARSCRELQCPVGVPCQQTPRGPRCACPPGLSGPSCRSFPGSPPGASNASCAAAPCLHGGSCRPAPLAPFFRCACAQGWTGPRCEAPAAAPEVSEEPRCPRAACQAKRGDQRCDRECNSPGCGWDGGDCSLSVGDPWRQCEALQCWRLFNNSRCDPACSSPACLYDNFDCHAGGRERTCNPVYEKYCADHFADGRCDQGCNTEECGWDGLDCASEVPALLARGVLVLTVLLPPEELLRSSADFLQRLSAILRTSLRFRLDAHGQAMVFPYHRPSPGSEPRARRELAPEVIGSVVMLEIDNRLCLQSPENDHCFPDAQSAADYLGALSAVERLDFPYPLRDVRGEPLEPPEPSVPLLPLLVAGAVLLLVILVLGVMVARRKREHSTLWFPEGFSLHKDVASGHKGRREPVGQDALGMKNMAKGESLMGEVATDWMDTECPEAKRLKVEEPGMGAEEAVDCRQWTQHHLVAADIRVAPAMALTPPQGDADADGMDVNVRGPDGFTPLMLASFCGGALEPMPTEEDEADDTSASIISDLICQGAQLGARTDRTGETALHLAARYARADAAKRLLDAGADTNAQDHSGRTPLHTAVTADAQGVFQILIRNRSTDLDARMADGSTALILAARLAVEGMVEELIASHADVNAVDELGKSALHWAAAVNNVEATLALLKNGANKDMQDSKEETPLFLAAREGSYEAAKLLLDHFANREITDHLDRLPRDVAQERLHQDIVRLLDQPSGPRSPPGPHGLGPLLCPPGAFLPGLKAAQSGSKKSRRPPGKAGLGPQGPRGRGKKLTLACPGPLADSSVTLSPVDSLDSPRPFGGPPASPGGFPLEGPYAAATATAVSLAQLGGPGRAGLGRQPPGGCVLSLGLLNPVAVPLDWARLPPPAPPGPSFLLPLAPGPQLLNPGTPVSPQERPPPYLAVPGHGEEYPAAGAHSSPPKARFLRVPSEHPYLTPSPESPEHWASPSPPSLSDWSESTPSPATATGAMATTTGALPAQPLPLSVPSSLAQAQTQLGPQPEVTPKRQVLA
The nature of assay [10]: small-molecule microarray binders of probe aEGFR, primary screen, biochemical, biotinylated probe, 635/667 nm fluorescence (AID 1097).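 Also: probe is a biotinylated anti-EGFR antibody binding compounds printed on slides; score combines fluorescence near 667 nm and signal to noise of each spot.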 The note with it: higher = more signal.

For `[N-]=[N+]=NCc1ccccc1[C@H]1OC(c2ccc(OCCCO)cc2)=N[C@@]1(Cc1ccccc1N=[N+]=[N-])C(N)=O`, the composite z-score in [1] is 1.56; in [5] it was 3.31; in assay [7], 0.0573; in assay [8], 0.412; in assay [9] it was 1.09; in assay [10], 0.0009. The z-score in assay [2] is 0.61 (inactive); in assay [3], -0.678 (inactive); in assay [4], -1.39 (inactive); in assay [6], 0.0539 (inactive).
For the compound `CC(C)c1ccc(NN2C(C(O)C(C)c3ccccc3)C=CC3C(=O)N(c4ccccc4)C(=O)C32)cc1` (stereo not given), the composite z-score in [1] stood at 1.57; in assay [5], 3.18; in assay [7] it was 0.57; in assay [8], 0.272; in assay [9], 1.07; in assay [10], 0.298. In addition, the z-score in assay [2] is -0.202 (inactive); in assay [3] it was 0.0423 (inactive); in assay [4] it was 1.21 (inactive); in [6], -1.28 (inactive).
As to `CN1C(=O)C2C=CC(C(O)c3cccs3)N(N(c3ccccc3)c3ccccc3)C2C1=O` (stereo not given), the composite z-score in [1] was 1.2; in assay [5], 2.62; in assay [7], 0.0453; in assay [8] it was 0.0625; in [9], 0.932; in assay [10], -0.17. In addition, the z-score is 1 (inactive) in [2], 0.881 (inactive) in assay [3], 0.571 (inactive) in assay [4] and -0.874 (inactive) in assay [6].
With `CCCCCCc1nc(-c2ccc(OC)nc2)c(C)c2c1[Si](C(C)C)(C(C)C)OC2`, the composite z-score is 0.319 in assay [1]; -0.627 in assay [5]; 0.054 in assay [7]; 0.293 in assay [8]; 0.0448 in assay [9]; -0.131 in assay [10]. Also, the z-score is -0.0796 (inactive) in assay [2], -0.329 (inactive) in [3], 0.182 (inactive) in assay [4] and 0.836 (inactive) in [6].
Turning to `Cc1ccc(S[C@]2(C(=O)NC(C)C)CC(=O)N(Cc3ccccc3)[C@@H]2c2ccc(CO)cc2I)cc1`, the composite z-score in assay [1] was 1.46; in [5], 2.11; in assay [7] it was -0.102; in assay [8], -1.44; in assay [9], -0.332; in [10] it was -0.0146. In addition, the z-score is -1.12 (inactive) in [2], -1.15 (inactive) in assay [3], 0.739 (inactive) in assay [4] and 0.301 (inactive) in [6].
Turning to `O=C1C2C=CC(C(O)C3CCCCC3)N(Nc3ccccc3F)C2C(=O)N1c1ccccc1` (stereo not given), the composite z-score in assay [1] worked out at 1.55; in [5], 3.24; in [7], 0.79; in assay [8] it was 0.0994; in [9], 1.02; in [10] it was 0.239. Moreover, the z-score in assay [2] is 0.968 (inactive); in assay [3], -0.645 (inactive); in [4], 0.515 (inactive); in [6], 0.256 (inactive).
As for `C=C(CCCC)C(=O)CC[C@@H](OC(C)=O)c1ccc(OCCO)cc1`, the composite z-score is 1.01 in assay [1]; 0.742 in assay [5]; -0.178 in assay [7]; 1.53 in [8]; 1.13 in assay [9]; -0.216 in assay [10]. The z-score was -1.58 (inactive) in [2], -2.48 (inactive) in [3], -0.679 (inactive) in assay [4] and 0.44 (inactive) in [6].
In the case of `COC(=O)[C@@]1(Cc2ccc(F)cc2)[C@H]2c3cc(C(=O)N4CCCC4)n(C[C@H](O)CO)c3C[C@H]2CN1C(=O)c1ccccc1`, the composite z-score in [1] was -0.399; in assay [5] it was 1.57; in assay [7], 1.03; in assay [8] it was -0.123; in assay [9], 0.176; in [10], 0.732. Further, the z-score in assay [2] was -0.161 (inactive); in assay [3], 1.34 (inactive); in [4], -0.0363 (inactive); in [6], -0.836 (inactive).
For `CC(C)c1ccc(NN2C(C(O)C3CCCCC3)C=CC3C(=O)N(c4ccccc4)C(=O)C32)cc1` (stereo not given), the composite z-score in assay [1] was 1.02; in assay [5], 3.07; in [7], 0.0779; in assay [8] it was -0.0338; in assay [9], 1.03; in assay [10] it was 0.168. The z-score in [2] was 0.487 (inactive); in assay [3], 0.361 (inactive); in assay [4] it was -0.287 (inactive); in assay [6] it was -1.23 (inactive).
On to `CCOC(=O)C[C@H]1[C@H](OC(=O)c2cc3ccccc3oc2=O)[C@@H](NC(=O)Cc2ccc(OC)cc2)c2cc(OCCCO)ccc2N1C(=O)Cc1ccc(OC)cc1`, for which the composite z-score in assay [1] is 0.638; in assay [5], 1.65; in assay [7] it was -0.058; in assay [8] it was 0.534; in [9], 0.91; in assay [10], -0.0313. Also, the z-score was -0.903 (inactive) in assay [2], -1.04 (inactive) in assay [3], -1.79 (inactive) in assay [4] and 1.52 (inactive) in [6].
For `O=C1c2ccccc2[C@@]2(Cc3ccccc3N(CC(F)(F)F)C2=O)[C@H](c2ccc(CO)cc2)N1Cc1ccccc1`, the composite z-score is 0.349 in [1]; -0.117 in assay [5]; -0.147 in assay [7]; 0.666 in assay [8]; -0.242 in assay [9]; -0.177 in [10]. In addition, the z-score was 0.633 (inactive) in assay [2], -0.269 (inactive) in [3], -1.49 (inactive) in assay [4] and -1.91 (inactive) in assay [6].
On to `C=CCNC(=O)[C@@H]1[C@H]2C(=O)O[C@H](c3ccccc3)[C@H](c3ccccc3)N2[C@H](c2ccc(OCCO)cc2)[C@@]12C(=O)Nc1ccc(C#CC3=CCCCC3)cc12`, for which the composite z-score was 1.54 in [1]; 2.94 in assay [5]; -0.168 in assay [7]; 0.918 in [8]; 1.14 in assay [9]; 0.0526 in assay [10]. Moreover, the z-score was 1.78 (inactive) in [2], 1.18 (inactive) in [3], 3.36 (inactive) in [4] and -0.639 (inactive) in assay [6].
For the compound `C=C(/C=C\CNS(=O)(=O)c1ccc(C)cc1)[C@H](O)[C@H]1CCCN1S(=O)(=O)c1ccccc1[N+](=O)[O-]`, the composite z-score in assay [1] was -0.196; in [5], 0.782; in assay [7] it was -0.139; in [8], 0.177; in [9], 0.221; in [10] it was -0.0567. In addition, the z-score was 1.89 (inactive) in assay [2], 1.09 (inactive) in assay [3], 35.1 (active) in [4] and 0.753 (inactive) in assay [6].
On to `CC1C2C(CCCO)=CC(C3C(=O)N(C)C(=O)C23)N1Cc1cccc(OC(F)(F)F)c1` (stereo not given), for which the composite z-score in [1] is 1.53; in assay [5] it was 3.13; in assay [7] it was 0.156; in [8] it was 0.148; in [9] it was 0.769; in assay [10] it was 0.1. Also, the z-score in assay [2] was 0.573 (inactive); in assay [3], -0.951 (inactive); in assay [4] it was 1.61 (inactive); in assay [6] it was 0.964 (inactive).
As for `CCCC1(C(=O)OC)C=C2C(=C(C(C)C)C(=O)C2C)CN1` (stereo not given), the composite z-score in [1] is -1.32; in [5] it was 0.268; in assay [7] it was 0.115; in [8], -0.797; in assay [9], -0.493; in assay [10] it was -0.146. Besides, the z-score was 0.128 (inactive) in [2], 0.0695 (inactive) in [3], 0.767 (inactive) in [4] and -1.24 (inactive) in assay [6].
